SARS PLpro yeast: SARS-CoV PLP inhibition in yeast; hit rate 0.19% among 330,000; S. cerevisiae expressing SARS-CoV PLpro, growth rescue; AID 485353; Potency, µM (highest dose often 32.9 µM), actives largely listed as activators; calls by dose curve; also: nearly all actives have a fitted effect of over 55% in size
Pf growth 96h: inhibits malaria parasite growth, 96 h; P. falciparum luciferase reporter growth, 96 h; Potency, µM (titrated, usually from 28.7 µM), hits mostly inhibitors; hit rate 6.9% among 320,000
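P. falciparum expressing integrated firefly luciferase, in erythrocytes at 2% hematocrit, 0.05% parasitemia, incubated with compounds 96 h at 37 C, 5% CO2. Growth inhibition read as loss of luminescence; two-generation exposure targets delayed-death apicoplast inhibitors.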
Sm TGR inh: inhibitors of Schistosoma mansoni thioredoxin glutathione reductase; purified TGR, DTNB reduction, TNB absorbance 405 nm; hit rate 3% among 360,000; Potency, µM (top dose mostly 114 µM), most hits filed as inhibitors; Q962Y6; AID 485364; also: nearly all actives have a fitted effect of over 60% in size
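Kinetic colorimetric format: TGR-catalysed, NADPH-driven DTNB reduction monitored via TNB absorbance. Enzyme dispensed at 20 nM; compound exposure 15 min at room temperature before reaction start.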
Pf growth 48h: P. falciparum growth inhibition at 48 hours (one generation) | P. falciparum luciferase growth in erythrocytes, 48 h | Potency, µM (top dose mostly 28.7 µM), usual class: inhibitors | hit rate 5.9% among 310,000
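Luciferase-expressing P. falciparum in infected erythrocytes (2% hematocrit, 0.1% parasitemia final) in RPMI 1640/0.5% Albumax were exposed to compound for 48 hours at 37 C, 5% CO2; growth read as luminescence.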
Each line names hits and unclear results; the compound was inactive in the other large screens. An excerpt weighted towards active compounds, which were near 12% of everything screened. Unless noted, calls follow the shape of the dose curve; as a rule, active = well fitted curve in the direction sought with a large enough effect; inconclusive = small, poorly fitted or top-dose-only effect, or another doubt; inactive = no such curve, though single readings can be large; an effect the other way counts as inactive or inconclusive.

COc1ccccc1C1CC(c2ccc(Br)cc2)=NN1C(=O)c1cccnc1 (stereo not drawn)	Pf growth 96h 1.85µM, Pf growth 48h 4.15µM
O=C(Cc1cccs1)NCCN1CCOCC1	Pf growth 96h 4.15µM
CCOC(=O)c1ccc(N2C(=O)c3[nH]nc(-c4ccccc4)c3C2c2ccc(CC)cc2)cc1 (stereo not drawn)	none (no result: SARS PLpro yeast, Pf growth 96h, Pf growth 48h)
Cc1nc(N2CCC(C)CC2)c2nnn(Cc3ccccc3)c2n1	Pf growth 96h 15µM, Pf growth 48h 12µM
Cc1cc(C)c(NC(=O)CN(CC(=O)O)CC(=O)O)c(C)c1Br	Pf growth 96h 3.4µM (no result: SARS PLpro yeast, Sm TGR inh)
N#C/C(=C\c1ccccc1)C(=O)OCC(=O)N1CCCC1	Pf growth 48h 9.3µM
COC(=O)C1=C(C)NC(C)=C(C(=O)OCCCN2CCC(c3ccccc3)(c3ccccc3)CC2)C1c1cccc([N+](=O)[O-])c1 (stereo not drawn)	Pf growth 96h 15.1µM, Pf growth 48h 1.51µM (no result: SARS PLpro yeast, Sm TGR inh)
CCOc1ccc(C(C)=O)cc1CN1C(=O)NC2(CCCCCCC2)C1=O	Pf growth 96h inconclusive, Pf growth 48h 12µM
CC[n+]1ccc(/C=C/c2c[nH]c3ccccc23)cc1	Pf growth 96h inconclusive, Pf growth 48h 0.52µM
COc1ccc2c(CCN)c[nH]c2c1	Pf growth 96h inconclusive (no result: Pf growth 48h)
CCOC(=O)NC1(Nc2ccc(Cl)cn2)Oc2ccccc2O1	Pf growth 96h inconclusive, Sm TGR inh 7.1µM
COc1cc(NC(=O)c2noc3c2CCC3)c(OC)cc1Cl	Sm TGR inh inconclusive, Pf growth 48h 2.6µM
c1cncc(-c2nc3cc4ccccc4cc3[nH]2)c1	none
CNc1nc(Oc2ccc(C(=O)OC)cc2)nc(SC)n1	Pf growth 48h 10.4µM
COc1ccc(C(=O)OCCc2cc3ccccc3c(=O)o2)cc1	Pf growth 96h inconclusive, Sm TGR inh inconclusive
O=C(Cn1cc(SCc2ccc(F)cc2)c2ccccc21)N1CCCCCC1	none (no result: SARS PLpro yeast, Pf growth 96h, Pf growth 48h)
COc1ccc([C@]23Cc4cc(C#N)ccc4[C@H](O2)c2c(cc(C)n(Cc4ccccc4)c2=O)O3)cc1	Pf growth 48h 1.9µM
O=C(Cc1ccc(NC(=O)N2CCCCc3ccccc32)cc1)NCc1cccc(Br)c1	none (no result: SARS PLpro yeast, Pf growth 96h, Pf growth 48h)
C=C(C)COc1ccc(-c2n[nH]c(C)c2-c2ccc(OC)cc2)c(O)c1	Pf growth 96h 3.7µM, Pf growth 48h inconclusive
Cn1nnnc1Sc1ncnc2scc(-c3ccc(C#N)cc3)c12	Pf growth 96h 1.9µM, Sm TGR inh inconclusive, Pf growth 48h 4.7µM
CN(Cc1ccccc1)C(=O)CN1CCN(C(c2ccccc2)c2ccccc2)CC1	Pf growth 96h 10µM
COc1ccc(-c2nnc(SCC(=O)NC3CCCCC3)n2N)cc1	none
CCCS(=O)(=O)N1CCC(C(=O)NCCCOC(C)C)CC1	Pf growth 96h 9.3µM
COc1ccc(C(=O)OCCCc2cc3ccccc3c(=O)o2)cc1	Sm TGR inh 50.1µM
CCOC(=O)[C@H]1[C@H]2COc3ccc(Cl)cc3[C@@H]2N2C(=O)c3cc(Cl)ccc3NC(=O)[C@@]12C	Pf growth 96h 10.4µM, Pf growth 48h inconclusive
Cc1ccc(-n2cnc3cc(C(=O)NCc4ccccc4Cl)ccc32)c(C)c1	none (no result: SARS PLpro yeast, Pf growth 96h, Pf growth 48h)
O=C(O)c1ccc(CSc2nnc(COc3ccc(Cl)cc3Cl)o2)cc1	Pf growth 96h 2.6µM (no result: Pf growth 48h)
CC1=C(c2ccc(C)c(C)c2)S(=O)(=O)N(Cc2ccc(C(=O)NC(C)c3ccccc3)cc2)C1=O (stereo not drawn)	none (no result: SARS PLpro yeast, Pf growth 96h, Pf growth 48h)
COc1cccc2sc(Nc3nnc(-c4cccs4)o3)nc12	Pf growth 48h inconclusive
Cc1c(Cl)ccc2c1NC(=O)[C@]21N[C@@H](CCC(N)=O)[C@H]2C(=O)N(c3ccc(F)cc3)C(=O)[C@H]21	Sm TGR inh 13µM
CC1CCN(S(=O)(=O)c2ccc3c(c2)N(CC(=O)N2CCN(c4ccccc4)CC2)C(=O)CO3)CC1	none (no result: SARS PLpro yeast, Pf growth 96h, Pf growth 48h)
COc1ccc(CNC(=O)C2CCCN(C(=O)N3CCOc4ccccc43)C2)cc1 (stereo not drawn)	none (no result: SARS PLpro yeast, Pf growth 96h, Pf growth 48h)
Cc1ccc(NC(=O)c2cc(C)n(-c3ccccc3)c2C)cc1	none
CC1CC(C)CN(C(=O)C2CCN(C(=O)Nc3ccccc3)CC2)C1 (stereo not drawn)	none
O=c1[nH]c2ccc(Br)cc2c(-c2ccccc2)c1CN1CCOCC1	Pf growth 96h inconclusive, Sm TGR inh 35µM (no result: Pf growth 48h)
COc1ccc(NC(=O)c2ccc(-c3ccc(C(C)=O)cc3)o2)cn1	none
Cc1cc2ccccn2c1C(=O)Nc1ccccc1	none
Cc1nc(NC2=NCN(CCCN3CCOCC3)CN2)nc2c(C)cccc12	Pf growth 48h 2.33µM
CCOc1ccc(CCNC(=O)Cn2nc(CC)n3c(cc4c(OC)cccc43)c2=O)cc1OCC	none (no result: SARS PLpro yeast, Pf growth 96h, Pf growth 48h)
O=C(Nc1ccc(Cl)cc1)Nc1nnc(CSCc2ccc(Cl)cc2)s1	Pf growth 96h 8.3µM, Pf growth 48h 4.1µM
Cc1nn(-c2ccccc2)c(Cl)c1C1C(C#N)=C(N)Oc2c1c(C)nn2-c1ccccc1 (stereo not drawn)	Pf growth 96h 10µM, Pf growth 48h 10µM
N#Cc1ccc2c(c1)C[C@]1(c3ccsc3)OC3=C(C(=O)OC4(CCCCC4)C3)C2O1	Pf growth 96h inconclusive, Sm TGR inh inconclusive, Pf growth 48h inconclusive
CC1=C(C)CC(C(=O)NCc2c(F)cccc2Cl)C(C(=O)O)C1 (stereo not drawn)	none
Cc1cc(Cl)nc2ccc(Cc3ccc4nc(Cl)cc(C)c4c3)cc12	Pf growth 96h inconclusive, Pf growth 48h 2.6µM
CCNC(=O)/C(C#N)=C/c1c(N2CCN(c3cccc(Cl)c3)CC2)nc2c(C)cccn2c1=O	Pf growth 96h inconclusive, Pf growth 48h 12µM
Oc1ccccc1/C=N/NC(=S)NCCc1ccccc1	Pf growth 96h inconclusive, Pf growth 48h inconclusive
Cc1nn(C)cc1C(=O)/C=C/c1ccc([N+](=O)[O-])cc1	Pf growth 96h 4.65µM, Pf growth 48h 13.1µM
Cc1ccc(CN2CCN(Cc3cnc(C)[nH]3)CC2CCO)cc1 (stereo not drawn)	Pf growth 96h 11.7µM
O=C(Nc1ccccc1)N(Cc1cccs1)c1ccc(Cl)cc1	none (no result: SARS PLpro yeast, Pf growth 96h, Pf growth 48h)
Cc1c(Cl)ccc2c1NC(=O)C21NC(CCC(N)=O)[C@H]2C(=O)N(c3ccc(Cl)cc3)C(=O)[C@H]21 (stereo partly drawn)	Sm TGR inh 35µM (no result: Pf growth 48h)
CSC1=C(C#N)C(=O)NC(c2ccc(Cl)cc2)S1 (stereo not drawn)	Sm TGR inh 10µM
COc1cccc(CN2CCN(Cc3ccc(C)o3)CC2CCO)c1 (stereo not drawn)	Pf growth 96h 13µM, Sm TGR inh 35µM
COc1ccc(C2NC3=C(CCC3)C3(C#N)C4(N=C(N)C23C#N)OCCO4)cc1 (stereo not drawn)	Pf growth 96h inconclusive, Pf growth 48h inconclusive
